BAZ2B block = qHTS Assay for Inhibitors of BAZ2B. Bromodomain adjacent to zinc finger domain protein 2B (Homo sapiens), Q9UIF8. AlphaScreen BAZ2B-H3K14Ac peptide displacement. Potency, µM (series often up to 114 µM), without a hit: at the top dose activity change, negative = inhibition, most hits filed as inhibitors. 360,000 compounds, 4.4% hits; note: % is set by controls: 0 for no effect and ±100 for the full control effect; nearly all actives have a fitted effect of over 60% in size
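Compounds, titrated to a top concentration of 110 uM, were incubated 30 min at room temperature with preformed BAZ2B/acetyl-K14 H3 peptide complex (50 nM each). Proximity signal was measured by AlphaScreen after 20 min with beads.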
JMJD2A Tudor inh = qHTS Assay for Inhibitors of JMJD2A-Tudor Domain | AID 504339, 2011 | Lysine-specific demethylase 4A (Homo sapiens), O75164 | Potency, µM (series often up to 114 µM), inactives show at the top dose activity change, negative = inhibition, most hits filed as inhibitors | AlphaScreen JMJD2A-Tudor / H3K4me3 peptide binding | 390,000 compounds, 4.4% hits; note: % is set by controls: 0 for no effect and ±100 for the full control effect; nearly all actives have a fitted effect of over 50% in size
HP1b chromo inh = HTS for Inhibitors of HP1-beta Chromodomain Interactions with Methylated Histone Tails. Potency, µM (top dose mostly 114 µM), inactives show at the top dose activity change, negative = inhibition, hits mostly inhibitors. AlphaScreen HP1-beta / biotin-H3K9me3 peptide binding. 390,000 compounds, 0.56% hits. AID 540317, 2011. Chromobox protein homolog 1 (Homo sapiens), P83916; note: nearly all actives have a fitted effect of over 70% in size
Target sequence (P83916 whole entry, looked up): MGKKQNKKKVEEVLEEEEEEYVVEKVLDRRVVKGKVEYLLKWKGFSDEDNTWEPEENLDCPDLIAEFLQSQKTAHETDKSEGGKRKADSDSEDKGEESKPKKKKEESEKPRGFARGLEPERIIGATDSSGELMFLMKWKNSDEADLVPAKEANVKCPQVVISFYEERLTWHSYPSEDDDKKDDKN
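HP1-beta protein (50 nM final) preincubated 30 min at room temperature with biotinylated H3(1-18)K9me3 peptide (50 nM) in PBS pH 7.4, 0.01% Tween-20, then compound added for 30 min. AlphaScreen streptavidin donor/nickel chelate acceptor beads (10 ug/mL final), 30 min dark, luminescence read.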
L3MBTL1 inh = qHTS Assay for the Inhibitors of L3MBTL1 | Lethal(3)malignant brain tumor-like protein 1 (Homo sapiens), Q9Y468 | 230,000 compounds, 0.66% hits | Potency, µM (top dose mostly 57.1 µM), for inactives: top-dose activity, negative = inhibition, most hits filed as inhibitors | AlphaScreen L3MBTL1–H3K9me1 peptide binding; note: % is set by controls: 0 for no effect and ±100 for the full control effect; nearly all actives have a fitted effect of over 60% in size
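L3MBTL1 (50 nM) pre-complexed 30 min with biotinylated H3(1-15)K9me1 peptide (75 nM), then compounds added for 30 min at room temperature; AlphaScreen streptavidin donor/nickel chelate acceptor beads (10 ug/mL final) read after 30 min dark incubation.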
G9a inh = qHTS Assay for Inhibitors of Histone Lysine Methyltransferase G9a; Histone-lysine N-methyltransferase EHMT2 (Homo sapiens), Q96KQ7; G9a H3K9 monomethylation, AlphaScreen, 2 h; Potency, µM (highest dose often 102 µM), inactives show at the highest dose activity, negative = inhibition, actives largely listed as inhibitors; 350,000 compounds, 8.8% hits; AID 504332, 2011; note: % is set by controls: 0 for no effect and ±100 for the full control effect; nearly all actives have a fitted effect of over 75% in size
Target sequence (Q96KQ7 913-1193 limits assumed): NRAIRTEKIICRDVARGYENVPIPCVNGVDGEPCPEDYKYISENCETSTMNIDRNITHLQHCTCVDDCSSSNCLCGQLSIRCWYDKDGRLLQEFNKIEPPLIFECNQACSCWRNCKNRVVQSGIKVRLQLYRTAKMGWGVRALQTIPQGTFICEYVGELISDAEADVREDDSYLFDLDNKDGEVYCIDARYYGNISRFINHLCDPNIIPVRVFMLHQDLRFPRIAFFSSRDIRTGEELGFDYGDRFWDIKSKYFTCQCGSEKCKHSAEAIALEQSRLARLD
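Compounds were preincubated with 20 nM G9a for 15 min, after which biotinylated H3K9 peptide (500 nM) and SAM (20 uM) started a 2 h room-temperature reaction. Monomethylated product was quantified by antibody-based AlphaScreen chemiluminescence.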
Sfp PPTase inh = qHTS Assay for Inhibitors of Bacillus subtilis Sfp phosphopantetheinyl transferase (PPTase). 310,000 compounds, 3.5% hits. Biochemical Sfp PPTase activity, qHTS. AID 1490, 2009. Potency, µM, inactives show largest response in the series, negative = inhibition, usual class: inhibitors;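 note: the enzyme is Sfp with the accession as filed and its product quenches rhodamine fluorescence; 0% = enzyme reaction without inhibitor and -100% = no enzyme wells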
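Fluorescence-quenching assay with 15 nM Sfp, 5 uM rhodamine-CoA and 12.5 uM BHQ-2-labelled ybbR peptide in pH 7.6 Hepes/MgCl2 buffer. Enzyme was pre-incubated with compound for 15 min at room temperature. Rate was taken from the 30-min fluorescence change (525/598 nm).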
* marks the source's active call; other numbers are inactive results; ? = inconclusive; . = no result given; [ ] = dose if it differs, or a comment. Most compounds without a hit are left out; they make up all but 12% or so of the library. Calls come from the whole dose curve; as a rule, active = well fitted curve in the direction sought with a large enough effect; inconclusive = small, poorly fitted or top-dose-only effect, or another doubt; inactive = no such curve, though single readings can be large; an effect the other way counts as inactive or inconclusive. Potency is the fitted concentration of half-maximal effect.

SMILES	BAZ2B block	JMJD2A Tudor inh	HP1b chromo inh	L3MBTL1 inh	G9a inh	Sfp PPTase inh
Cc1nnc2sc(-c3ccc(-c4ccc(Cl)c(C(F)(F)F)c4)o3)nn12	9%	?	14%	-5%	50µM*	-6%
Fc1ccc(CSc2ccc(-c3ccco3)nn2)cc1	-9%	-11%	20%	9%	1%[59 µM]	50µM*
CNC(=O)c1nnsc1S(=O)c1ccc(Cl)cc1 (configuration not stated)	-2%	-32%	-6%	-27%	35µM*	13µM*
COc1cc(CNCc2ccccn2)ccc1OCc1ccc(Cl)cc1Cl	?	?	5%	?	40%[12.7 µM]	?
CN(C)CC(C)(C)CNS(=O)(=O)c1ccc(Cl)cc1	.	-8%	40%	.	-63%	10%
Fc1cccc(CSc2ccc(-c3ccco3)nn2)c1	-36%	-12%	32%	-17%	?	16µM*
Cc1ccc(OCCCn2c(-c3ccc(Cl)cc3)nc3ccccc3c2=O)cc1C	10%	17%	44%	.	-39%[59 µM]	.
Cc1oc2c(c1C(=O)NCCCC(=O)O)CCCC2	?	-18%	17%	.	-1%	1%
CCc1nc2c(sc3nc4c(cc32)COC(C)(C)C4)c(=O)n1Cc1ccccc1	8%	-22%	20%	9%	?	-1%
C/C(CC1(O)/C(=N/O)CCc2nonc21)=N\O (configuration not stated)	4%	16µM*	15%	-4%	40µM*	11%
Cc1[nH]ccc(=O)c1OCc1c(Cl)cccc1Cl	-1%	-2%	29%	-7%	?	6%
CSc1ccc(NC(N)=S)cc1	-25%	-5%	25%	-2%	-25%	5%
CC(C)(C)C(=O)CSc1nc2ncc(Br)cc2[nH]1	-14%	?	54%	2%	50µM*	8%
Clc1cccc(CN2CCc3c([nH]c4ccccc34)C2)c1Cl	22µM*	22µM*	?	.	50µM*	-16%
COC(=O)c1cc2oc(C)cc2n1Cc1c(C)cc(C)cc1C	?	-24%	20%	.	4µM*	.
CCN(CC)c1ccc(NC(=O)c2ccccc2F)cc1	45µM*	?	-14%	-23%	?	-16%
O=S(=O)(c1ccc2c(c1)OCCO2)N1CCN(CCc2ccccc2)CC1	.	?	-16%	.	.	.
CN(C)Cc1ccccc1Sc1cccc2ccccc12	?	-32%	-10%	-18%	?	-71%
Cn1c(=O)n(-c2ccc3c(c2)OCO3)c2nc(-c3ccc(Cl)cc3)nc(C(N)=O)c21	-9%	-12%	27%	.	12%[59 µM]	.
CC1CCN(S(=O)(=O)c2ccc(NC(=O)Cc3cccs3)cc2)CC1	?	50µM*	1%	.	?	2%
CCC1=NN(C(=O)c2cccc(Br)c2)C(O)(c2ccc(Br)cc2)C1 (configuration not stated)	40µM*	?	2%	28µM*	26%[59 µM]	-9%
CCCNC(=O)c1nnsc1S(=O)c1ccc(Cl)cc1 (configuration not stated)	-2%	-18%	-15%	-14%	25µM*	20µM*
Cc1ccc(-c2c3c(=O)n(C)c(=O)n(C)c3cn2Cc2cccnc2)cc1	11%	-20%	47%	2%	7.9µM*	-13%
CCC(CC)c1nnc(NC(=O)CCS(=O)(=O)Cc2ccccc2)s1	1%	-14%	6%	.	18µM*	63µM*
O=c1c(-c2ccc(F)cc2)nc2cnc(Oc3ccccc3)nc2n1Cc1cccs1	.	.	.	.	-1%[0.501 µM]	12%

From PubChem
